PAD4 FP inh – PAD4 (human) enzyme inhibition. AID 485272. inhibition, % at 6.36 µM. recombinant PAD4, RCA probe fluorescence polarization. 330,000 tested, 0.41% active. Q9UM07;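 active = percent inhibition above a cutoff equal to the mean of all tested compounds plus 3 SD, cut at about 15% in these data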
ZTA DNA inh – counter-screen for EBNA-1 inhibitors: inhibitors of Epstein-Barr virus ZTA; P03206; AID 2234; inhibition, % at 11 µM; 320,000 tested, 0.15% active; ZTA-DNA binding, fluorescence polarization; in the data active = inhibition above about 33%
GSTO1 inh – GSTO1 inhibition, counter-screen for RBBP9 inhibitors; inhibition, % at 5.96 µM; AID 1974; 300,000 tested, 1.1% active; recombinant GSTO1, activity-based probe fluorescence polarization;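 active = inhibition above the campaign mean inhibition plus 3 SD, cut at about 35% in these data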
Target sequence (P78417 whole entry, looked up): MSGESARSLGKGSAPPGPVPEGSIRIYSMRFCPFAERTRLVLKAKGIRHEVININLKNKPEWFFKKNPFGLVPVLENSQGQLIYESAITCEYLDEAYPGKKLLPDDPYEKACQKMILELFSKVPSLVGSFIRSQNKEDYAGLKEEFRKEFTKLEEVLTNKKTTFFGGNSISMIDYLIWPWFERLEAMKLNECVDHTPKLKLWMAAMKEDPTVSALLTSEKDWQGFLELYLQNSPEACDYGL
EBNA-1 inhibitor – blocks EBNA-1 binding to DNA | EBNA-1 DNA binding, fluorescence polarization | inhibition, % at 14.8 µM | 300,000 tested, 0.34% active | AID 1950; in the data active = inhibition above about 28%
LYPLA1 counter – blocks human lysophospholipase 1, a PME1 counter-screen; O75608; recombinant LYPLA1, FP-Rh probe fluorescence polarization; inhibition, % at 5.9 µM; 320,000 tested, 0.16% active; AID 2174;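 active = inhibition above the mean of all tested compounds plus 3 SD, set per campaign, cut at about 14% in these data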;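 also: inhibitors block serine hydrolase probe labeling of LYPLA1 so polarization falls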
LYPLA2 counter – blocks human lysophospholipase 2, a PME1 counter-screen | inhibition, % at 5.9 µM | 320,000 tested, 0.38% active | O95372 | recombinant LYPLA2, FP-Rh probe fluorescence polarization;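 active = inhibition above the screen-wide mean plus 3 SD, limit set per campaign, cut at about 26% in these data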
Target sequence (O95372 whole entry, looked up): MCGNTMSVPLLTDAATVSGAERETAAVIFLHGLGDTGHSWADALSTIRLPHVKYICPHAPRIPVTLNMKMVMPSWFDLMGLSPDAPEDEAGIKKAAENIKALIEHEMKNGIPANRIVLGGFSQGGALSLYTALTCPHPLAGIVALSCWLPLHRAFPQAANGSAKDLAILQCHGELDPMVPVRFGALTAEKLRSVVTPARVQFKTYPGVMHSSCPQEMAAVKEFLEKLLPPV
PAD4 FP conf – PAD4 (human) inhibition, confirmed | 1,200 tested, 28% active | inhibition, % at 6.36 µM | shares compounds with PAD4 FP inh | recombinant PAD4, RCA probe fluorescence polarization;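 active = mean inhibition across replicates above the hit cutoff set by the earlier primary screen, cut at about 15% in these data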;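 also: inhibitors block active-site labeling by the probe so polarization falls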
A number is an active result; . = inactive; / = not tested or not shown. Compounds with a hit are over-represented: about 1.7% of the library has one in this group of screens.

SMILES	PAD4 FP inh	ZTA DNA inh	GSTO1 inh	EBNA-1 inhibitor	LYPLA1 counter	LYPLA2 counter	PAD4 FP conf
COc1ccc(Cc2nnc(SCC(=O)NC3(C#N)CCCCC3)n2N)cc1	.	.	.	.	.	.	/
COc1ccc(NC(=O)c2ccccc2NC(=O)CN2CCCCCC2)cc1	.	.	/	/	.	.	/
CC(C)Cn1c(N)c(C(=O)COC(=O)Cc2cccs2)c(=O)n(C)c1=O	46	.	.	.	.	.	.
O=c1[nH]c(Sc2ccc([N+](=O)[O-])cc2[N+](=O)[O-])nc2ccccc12	44	.	.	.	.	.	19
CCN(CC)S(=O)(=O)c1cccc(-c2nnc(SCC(=O)c3cc(C)n(C)c3C)o2)c1	.	.	.	.	.	.	/
COC(=O)C1CCN(C(=O)[C@H](C)NC(=O)C2CC(=O)N(c3ccc(F)cc3)C2)CC1 (stereo partly drawn)	.	.	.	.	.	.	/
Cc1ccc(S(=O)(=O)/N=C2\C=C(Nc3ccc(O)cc3)C(=O)c3ccccc32)cc1	55	/	/	/	/	/	54
CC(=O)NC(c1cccs1)c1cc([N+](=O)[O-])c2cccnc2c1O (stereo not drawn)	25	.	.	.	.	.	.
O=C(CCNS(=O)(=O)c1cccc(C(F)(F)F)c1)NCc1ccco1	27	/	/	/	/	/	.
Cc1nc(SCC(=O)NCc2ccccc2)c2oc3ccccc3c2n1	21	.	.	.	.	.	.
CCOC(=O)C1=C(C)N=c2s/c(=C\c3ccc(OCC(=O)O)c(OC)c3)c(=O)n2C1c1ccc(OC)cc1 (stereo not drawn)	15	.	.	.	.	.	.
Cc1[nH]c2ccccc2c1C(C#N)(C#N)C1C(=O)c2ccccc2C1=O	37	.	73	.	.	.	.
CCOc1ncccc1C(=O)OCC(=O)NC1CCCCC1	.	/	/	/	/	/	/
Cc1ccc(P(=O)(CSC(=N)N)c2ccc(C)cc2)cc1	24	.	.	.	.	.	18
CC(=O)Nc1ccc(C(=O)COC(=O)c2cc(C)oc2C)c(F)c1	.	/	/	/	/	/	/
CCCCC(=O)Nc1ccc(C(=O)NNC(=O)CCCOc2ccc(Cl)cc2Cl)cc1	.	.	.	.	.	.	/
CCC1(C)Cc2c(sc3nnn(CC(=O)Nc4ccccc4C)c(=O)c23)CO1 (stereo not drawn)	.	.	.	.	.	.	/
COc1cccc(C(=O)OCC(=O)c2c(N)n(C)c(=O)n(C)c2=O)c1	22	.	/	/	.	.	.
COc1ccc(N(C(=O)Cc2cccs2)C(C(=O)NC2CCCC2)c2ccncc2)cc1OC (stereo not drawn)	.	.	.	.	.	.	/
CC(C)CCc1c(O)nc(SCC(=O)N2CCCCCC2)[nH]c1=O	16	.	.	.	.	.	.
CC1Cc2ccccc2N1C(=O)CSc1nn2c(=O)c(C(C)(C)C)nnc2s1 (stereo not drawn)	15	.	.	.	.	.	.
Nc1nc2cc(S(=O)(=O)NC3=NCCCCC3)ccc2s1	28	.	.	.	.	.	25
Brc1cccc(CNCC2CCCO2)c1 (stereo not drawn)	.	.	.	.	.	.	/
C=CCN1C=C2C(=O)C(C)(OC(=O)CCC(=O)OC)C(=O)C=C2C=C1C1CC1 (stereo not drawn)	17	.	37	.	.	.	.
CCC(C)Nc1nc2c(c(=O)n(C)c(=O)n2C)n1C (stereo not drawn)	.	.	.	.	.	.	/
SMILES	PAD4 FP inh	ZTA DNA inh	GSTO1 inh	EBNA-1 inhibitor	LYPLA1 counter	LYPLA2 counter	PAD4 FP conf
CCCSc1nnc(Sc2nnnn2-c2ccccc2)s1	35	.	.	.	.	.	20
Cc1ccc(N2C(=O)N3[C@H](c4ccc(F)cc4)[C@@H]4C(=O)N(C5CCCCC5)C(=O)[C@@H]4[C@]3(C)C2=O)cc1	.	.	.	.	.	.	/
CCC1(c2ccc(F)cc2)NC(=O)N(CC(=O)N2CCN(S(=O)(=O)c3ccc(C)cc3)CC2)C1=O (stereo not drawn)	.	.	.	.	.	.	/
CCc1ccc(Nc2nnc(SCC(=O)c3c(N)n(C4CC4)c(=O)[nH]c3=O)s2)cc1	.	.	/	/	.	.	/
O=C(Oc1ccc(-c2cnc3ccccc3n2)cc1)c1ccc(Br)o1	39	.	.	.	.	.	27
N#CCCN(Cc1ccccc1)C(=O)c1cccs1	31	.	.	.	.	.	.
CC(=O)Oc1ccc2c(C)cc(=O)oc2c1	.	.	.	.	.	.	/
COc1ccc(-c2noc3c2-c2nc(-c4ccc(Br)cc4)sc2CC3)cc1	102	.	.	.	.	.	.
NS(=O)(=O)c1ccc(CNC(=O)c2cccnc2Cl)cc1	.	.	.	.	.	.	/
Cc1nc(NC(=O)c2ccccc2)sc1-c1csc(Nc2cccc(F)c2)n1	.	.	.	.	.	.	/
O=C(c1ccc(Cl)c(S(=O)(=O)N2CCOCC2)c1)N1CCCC1	16	.	.	.	.	.	.
CCC1(C)Cc2c(sc3nc(SC)[nH]c(=S)c23)CO1 (stereo not drawn)	36	.	.	.	.	.	27
CC(C)N1CC=C2C(C#N)=C(N)C(C#N)(C#N)C(c3ccccc3)C2C1 (stereo not drawn)	.	.	.	.	.	.	/
O=C(NCc1ccccn1)C1CCCCC1	.	.	.	.	.	.	/
CCNc1ccc(C(=O)OCC(=O)Nc2cc(C)on2)cc1[N+](=O)[O-]	.	.	/	/	.	.	/
Cc1ccc(C(=O)NC(C)c2ccc(-n3ccnc3)cc2)o1 (stereo not drawn)	.	.	.	.	.	.	/
OCCN(CCO)c1ccc(C(c2ccc(Cl)cc2)c2ccc(N(CCO)CCO)cc2Cl)c(Cl)c1	15	.	.	.	.	.	.
COc1ccc(Cl)cc1S(=O)(=O)Nc1ccc2c(c1)n(C)c(=O)n2C	.	.	.	.	.	.	/
COc1ccccc1CNS(=O)(=O)c1ccc(N2CCCC2)cc1Br	.	/	/	/	/	/	/
Cn1c(N)c(C(=O)COC(=O)COc2ccc(Br)cc2)c(=O)n(C)c1=O	171	.	/	/	.	.	.
Cc1ccc(OCCCNC2CCCC2)cc1	17	.	.	.	.	.	.
CCOc1ccc(N=C/C=C/c2ccccc2)c(O)c1	26	.	54	.	.	.	.
O=C(N/C=C\c1ccccc1)NCc1ccc(Cl)cc1	.	.	.	.	.	.	/
CCOC(=O)CC(=O)N/N=C/c1c(N)n(C)c(=O)n(C)c1=O	.	.	.	.	.	.	/
COCc1cc(C)nc(SCC(=O)Nc2ccc3c(c2)n(C)c(=O)n3C)c1C#N	197	.	.	.	.	.	.
Cc1nc2c3ccccc3nc(NNC(=O)CCC(=O)N3CCCC(C)C3)n2n1 (stereo not drawn)	.	.	.	.	.	.	/

Screens (PubChem BioAssay)
